This is part of a sample that, as a whole, favours compounds with a hit. Of some 83,000 tested, about 20% had one in any assay.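 Cells were grown in 96-well plates and exposed to the test compound at a single concentration for 48 hours; results are reported as percent growth, with values below 10 considered active.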 Unmarked numbers belong to inactive results. The source made the active and inactive calls.

What all share (test): NCI-60 one-dose screen, 48 h (100 = growth as untreated, 0 = no growth, -100 = all killed)
Conditions in all cases: 10 µM unless noted

Assay [1] relates to SK-MEL-2 melanoma.
Assay [2] has as its system EKVX NSCLC.
Assay [3] concerns SN12C renal.
For assay [4], the system named is UO-31 renal.
The test system of assay [5] is TK-10 renal.
The subject of assay [6] is ACHN renal.
Assay [7] deals with A498 renal.
Assay [8] relates to CCRF-CEM leukemia.
The subject of assay [9] is MOLT-4 leukemia.
For assay [10], the system named is SR leukemia.

Regarding `CCCCOc1nc2ccc(C)cc2cc1/C=C/C(=O)/C=C/c1ccc2c(c1)OCO2`, the growth in assay [1] is 69.6%; in assay [2] it was 102%; in assay [3], 89.2%; in assay [4] it was 75%; in assay [5], 113%; in assay [6] it was 103%. In addition, the growth in assay [7] was 106%; in [8] it was 75.9%; in [9], 81.5%; in assay [10] it was 42.9%.
In the case of `COc1ccc(Sc2[nH]c(C(C)=O)c3ccccc23)cc1`, the growth in [1] is 57.8%; in [2], 30.9%; in assay [3], 87.5%; in assay [4], 73.5%; in [5], 58.9%; in assay [6], 80.9%. Also, the growth in assay [7] is -0.948% (active); in assay [8], 39.6%; in assay [9], 48.5%; in [10] it was 8.36% (active).
`CSc1nc(-c2cccs2)c2c(N)[nH]nc2n1`: the growth in assay [1] was 104%; in [2], 73.1%; in [3] it was 109%; in assay [4], 84.1%; in assay [5], 93.4%; in [6], 101%. The growth was 66.7% in [7], 109% in assay [8], 87% in [9] and 73.3% in assay [10].
As for `COc1cc(C(C)c2ccc3c(ccn3C)c2)cc(OC)c1OC` (stereo not given), the growth in assay [1] is 30.5%; in assay [2], 34.9%; in [3], 32.6%; in [4], 35.2%; in assay [5], 71.3%; in assay [6] it was 28.5%. Besides, the growth in assay [7] is 8.95% (active); in assay [8] it was 16.3%; in assay [9], 12.6%; in [10] it was 13.8%.
As for `COc1ccc(C2=NN(c3ccc(S(N)(=O)=O)cc3)C(c3ccc(Cl)cc3)C2)c(O)c1` (stereo not given), the growth in assay [1] is 87.9%; in assay [2], 56%; in assay [3], 73%; in assay [4] it was 60.3%; in assay [5], 53.7%; in assay [6], 65%. For the same compound, the growth in [7] was 47.2%; in assay [8], 26.8%; in [9], 32.5%; in assay [10], 16.1%.
Regarding `[2H]c1nc(Nc2ncc3cc(C(=O)N(C)C)n(C4CCCC4)c3n2)c([2H])c([2H])c1N1C([2H])([2H])C([2H])([2H])NC([2H])([2H])C1([2H])[2H]`, the growth in assay [1] was 83.9%; in [2], 64.4%; in assay [3], 67.9%; in assay [4] it was 52.5%; in assay [5], 37%; in assay [6] it was 47.1%. Besides, the growth in assay [7] is 76.8%; in assay [8], 38.5%; in assay [9], 5.14% (active); in assay [10], 26.6%.
Regarding `COc1ccc(N(C)c2nc(Cl)nc3ccn(C)c23)cc1`, the growth in assay [1] was 19.3%; in assay [2] it was 43.1%; in assay [3], 23%; in assay [4], 45%; in assay [5] it was 67.7%; in assay [6], 21.9%. For the same compound, the growth was -9.23% (active) in assay [7], 8.02% (active) in assay [8], 9.94% (active) in [9] and 11.3% in assay [10].
As to `COC(=O)/C=C1\SC(=Nc2ccc(F)cc2)N(CCc2c[nH]c3ccccc23)C1=O`, the growth is 102% in assay [1]; 92.6% in assay [2]; 103% in assay [3]; 81% in [4]; 106% in assay [5]; 103% in [6]. Moreover, the growth in assay [7] is 110%; in assay [8], 68.2%; in assay [9] it was 76.4%; in assay [10], 85.5%.
`OCCNc1nc(NCCO)nc(Nc2ccc(C3=NN(c4ccc(Cl)cc4)C(c4ccc(Cl)cc4)C3)cc2)n1` (stereo not given): the growth was 52% in [1]; 65% in [2]; 80.1% in assay [3]; 45.5% in assay [4]; 87.6% in assay [5]; 51.1% in assay [6]. For the same compound, the growth in assay [7] is 85.7%; in [8], 25.1%; in assay [9], 29.4%; in assay [10] it was 25.5%.
Take `Nc1c(C(=O)Nc2ccccn2)sc2nc3c(cc12)CCCC3`: the growth in assay [1] was 35.1%; in assay [2], 55.2%; in assay [3], 50.1%; in assay [4], 61.6%; in [5], 97.5%; in assay [6], 69.8%. The growth in assay [7] is 48.3%; in assay [8], 36.9%; in assay [9] it was 29.8%; in [10], 9.84% (active).
Take `C/C(=N\NC(=O)c1ccncc1)c1ccc(N)cc1`: the growth in assay [1] is 105%; in assay [2], 101%; in assay [3], 97.1%; in [4] it was 89.5%; in assay [5], 103%; in assay [6] it was 109%. Moreover, the growth in assay [7] is 90.6%; in [8], 92%; in assay [9] it was 92.4%; in assay [10] it was 85.8%.
Consider `S=C(Nc1ccccc1)c1ccccn1`, for which the growth is 103% in assay [1]; 93.1% in assay [2]; 85.9% in assay [3]; 57% in assay [4]; 109% in assay [5]; 93.5% in [6]. Also, the growth in assay [7] is 91.4%; in assay [8], 37.5%; in [9] it was 80%; in assay [10], 56.1%.
Consider `C#CCN(CCCOc1ccc(Cl)cc1Cl)CCCSC(=O)CCCCCN1/C(=C\C=C2/CCCC(/C=C/C3=[N+](CCCCCC(=O)[O-])c4ccccc4C3(C)C)=C2Cl)C(C)(C)c2ccccc21`, for which the growth in assay [1] was -29% (active); in assay [2], 61.6%; in [3], 5.06% (active); in assay [4], 94.9%; in [5] it was 50.3%; in assay [6], 102%. The growth in assay [7] was 13%; in assay [8], -1.58% (active); in [9], -18.7% (active); in assay [10], -16.2% (active).
In the case of `CCOc1ccc(C2N(c3cc(OC)c(OC)c(OC)c3)C(=O)C2(F)F)cc1` (stereo not given), the growth in assay [1] was 91.8%; in assay [2], 75.3%; in assay [3], 51%; in assay [4], 51.9%; in assay [5], 103%; in [6] it was 55.3%. Besides, the growth in [7] was 92.3%; in [8], 10.2%; in [9], 18.1%; in assay [10], 16.2%.
Turning to `Cc1nccc2c3ccc(OCc4cn(-c5ccc(Cl)cc5)nn4)cc3n(CC(C)C)c12`, the growth in assay [1] was 20.7%; in assay [2] it was 40.8%; in [3], 37.7%; in assay [4], 12.4%; in assay [5], 13.7%; in assay [6], 34.8%. Besides, the growth in [7] is 22.6%; in assay [8], 18%; in assay [9] it was -11.1% (active); in [10] it was -14.8% (active).

The values above are taken from PubChem BioAssay (NCI).
